Test in all cases: growth (OD600 after 10 h); higher = more growth (less inhibition)
For assay [1], the system named is E. coli TESEC Alr+ wild-type control. To be noted: compound 0.1 mM; raw OD600 reference: median of DMSO wells 0.241, cell-free background 0.041. The method, then: (§1)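 TESEC Mtb Alr E. coli, or the Alr+ wild-type control, in 384-well plates with Prestwick library compounds at 0.1 mM and 1% DMSO, across arabinose induction levels of 1E3 to 1E7 nM. Growth is read as OD600 after 10 h at 37 °C in triplicate biological replicates.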

Assay [2] deals with E. coli TESEC Mtb Alr. The following applies: compound 0.1 mM. The method, then:
as §1

In another assay the test system is E. coli TESEC Mtb Asd. To be noted: compound 0.1 mM. Here is the method: (§2)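 TESEC E. coli strains in which the native enzyme is deleted and replaced by arabinose-inducible Mtb Asd, DapB, CysH or TrpD, each grown in its selective medium. Strains were screened against the Prestwick library at 0.1 mM and 1% DMSO in 384-well format at low and high arabinose induction. Growth is read as OD600 after 10 h in triplicate.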

The subject of the next assay is E. coli TESEC Mtb DapB. To be noted: compound 0.1 mM. The method, then: as §2
Assay [3] relates to E. coli TESEC Alr+ wild-type control. The following applies: compound 0.1 mM; raw OD600 reference: median of DMSO wells 0.49, cell-free background 0.052. The method, then: (§3)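 TESEC Mtb Alr E. coli (ΔaraC ΔtolC ΔentC Δalr ΔdadX, arabinose-inducible Mtb Alr) or the Alr+ wild-type control strain, grown in defined M9-fructose medium without D-alanine in 96-well plates with Prestwick library compounds at 0.1 mM and 1% DMSO. Low Alr induction is 0.1 µM arabinose and high induction is 10 mM arabinose.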

The test system of assay [4] is E. coli TESEC Mtb Alr. To be noted: compound 0.1 mM. The method, then: as §3
The source holds these as a separate data set.

Where [5] appears, read: arabinose 1000 nM, raw OD600 reference: median of DMSO wells 0.294, cell-free background 0.041.
Where [6] appears, read: arabinose 10000 nM, raw OD600 reference: median of DMSO wells 0.264, cell-free background 0.041.
[7] abbreviates: arabinose 100000 nM, raw OD600 reference: median of DMSO wells 0.201, cell-free background 0.041.
Setting [8] is: arabinose 1000000 nM, raw OD600 reference: median of DMSO wells 0.193, cell-free background 0.041.
Where [9] appears, read: arabinose 10000000 nM, raw OD600 reference: median of DMSO wells 0.146, cell-free background 0.041.
Setting [10] is: arabinose induction (level): High, raw OD600 reference: median of DMSO wells 0.331, cell-free background 0.041.
Setting [11] is: arabinose induction (level): Low, raw OD600 reference: median of DMSO wells 0.417, cell-free background 0.041.
[12] abbreviates: arabinose induction (level): High, raw OD600 reference: median of DMSO wells […], cell-free background 0.041.
[13] abbreviates: arabinose induction (level): Low, raw OD600 reference: median of DMSO wells 0.227, cell-free background 0.041.
Where [14] appears, read: arabinose 100 nM, raw OD600 reference: median of DMSO wells 0.413, cell-free background 0.052.
Setting [15] is: arabinose 10000000 nM, raw OD600 reference: median of DMSO wells […], cell-free background 0.052.

The structures appear in SMILES notation. Structures can show the parent of a compound that is named as a salt. ± gives the standard deviation of the averaged measurements.

`CCn1cc(C(=O)O)c(=O)c2cc(F)c(N3CCNC(C)C3)c(F)c21` (configuration not stated) [Lomefloxacin hydrochloride]: the growth in assay [1] worked out at 0.04153 ± 0.0004; with E. coli TESEC Mtb Alr [2] (setting [5]), 0.0411 ± 0.00064; with E. coli TESEC Mtb Alr [2] (setting [6]), 0.03993 ± 0.00021; in the assay on E. coli TESEC Mtb Alr [2] (setting [7]), 0.0417 ± 0.00042; in the assay on E. coli TESEC Mtb Alr [2] (setting [8]), 0.03983 ± 0.00025; in the assay on E. coli TESEC Mtb Alr [2] (setting [9]), 0.04157 ± 0.00015. Also, the growth with E. coli TESEC Mtb Asd (setting [10]) amounted to 0.04757 ± 0.00021; with E. coli TESEC Mtb Asd (setting [11]) it was 0.0494 ± 0.0013; with E. coli TESEC Mtb DapB (setting [12]), 0.0491 ± 0.0012; with E. coli TESEC Mtb DapB (setting [13]), 0.0483 ± 0.0006; in assay [3], 0.0513 ± 0.0014; in the assay on E. coli TESEC Mtb Alr [4] (setting [14]) it was 0.0534 ± 0.0016. The same molecule registered a growth in the assay with E. coli TESEC Mtb Alr [4] (setting [15]) of 0.0512 ± 0.0011.
`NC(=O)c1cc[n+](CC2=C(C(=O)[O-])N3C(=O)[C@@H](NC(=O)[C@@H](c4ccccc4)S(=O)(=O)O)[C@H]3SC2)cc1` [Cefsulodin sodium salt]: the growth in assay [1] amounted to 0.257 ± 0.0041; with E. coli TESEC Mtb Alr [2] (setting [5]), 0.309 ± 0.014; in the assay with E. coli TESEC Mtb Alr [2] (setting [6]) it was 0.235 ± 0.007; with E. coli TESEC Mtb Alr [2] (setting [7]) it was 0.228 ± 0.006; in the assay with E. coli TESEC Mtb Alr [2] (setting [8]) it was 0.2032 ± 0.0015; in the assay on E. coli TESEC Mtb Alr [2] (setting [9]) it was 0.145 ± 0.0069. In addition, the growth with E. coli TESEC Mtb Asd (setting [10]) is 0.33 ± 0.084; with E. coli TESEC Mtb Asd (setting [11]), 0.423 ± 0.028; in the assay with E. coli TESEC Mtb DapB (setting [12]), 0.211 ± 0.013; in the assay on E. coli TESEC Mtb DapB (setting [13]), 0.245 ± 0.015; in assay [3], 0.636 ± 0.015; with E. coli TESEC Mtb Alr [4] (setting [14]) it was 0.366 ± 0.012. This molecule gave a growth in the assay with E. coli TESEC Mtb Alr [4] (setting [15]) of 0.356 ± 0.014.
As for `O=C(O)c1cc(-c2ccc(F)cc2F)ccc1O` [Diflunisal], the growth in assay [1] was 0.128 ± 0.0035; with E. coli TESEC Mtb Alr [2] (setting [5]), 0.151 ± 0.018; in the assay with E. coli TESEC Mtb Alr [2] (setting [6]) it was 0.105 ± 0.0038; in the assay with E. coli TESEC Mtb Alr [2] (setting [7]), 0.119 ± 0.003; in the assay on E. coli TESEC Mtb Alr [2] (setting [8]), 0.086 ± 0.0022; with E. coli TESEC Mtb Alr [2] (setting [9]), 0.112 ± 0.0029. In addition, the growth worked out at 0.218 ± 0.059 in the assay with E. coli TESEC Mtb Asd (setting [10]); 0.139 ± 0.0027 in the assay on E. coli TESEC Mtb Asd (setting [11]); 0.172 ± 0.0032 in the assay with E. coli TESEC Mtb DapB (setting [12]); 0.17 ± 0.0045 in the assay on E. coli TESEC Mtb DapB (setting [13]); 0.279 ± 0.0091 in assay [3]; 0.248 ± 0.052 with E. coli TESEC Mtb Alr [4] (setting [14]). Moreover, the growth with E. coli TESEC Mtb Alr [4] (setting [15]) was 0.136 ± 0.006.
For `Cn1c(=O)c2c(ncn2CC(=O)O)n(C)c1=O` [Acefylline], the growth in assay [1] worked out at 0.248 ± 0.0081; in the assay with E. coli TESEC Mtb Alr [2] (setting [5]), 0.307 ± 0.01; in the assay on E. coli TESEC Mtb Alr [2] (setting [6]), 0.253 ± 0.0048; with E. coli TESEC Mtb Alr [2] (setting [7]) it was 0.21 ± 0.0073; with E. coli TESEC Mtb Alr [2] (setting [8]), 0.191 ± 0.0048; in the assay on E. coli TESEC Mtb Alr [2] (setting [9]), 0.138 ± 0.0046. In addition, the growth with E. coli TESEC Mtb Asd (setting [10]) came out at 0.297 ± 0.04; in the assay on E. coli TESEC Mtb Asd (setting [11]), 0.433 ± 0.014; in the assay on E. coli TESEC Mtb DapB (setting [12]), 0.196 ± 0.0038; in the assay with E. coli TESEC Mtb DapB (setting [13]), 0.207 ± 0.021; in assay [3], 0.457 ± 0.013; in the assay on E. coli TESEC Mtb Alr [4] (setting [14]), 0.408 ± 0.007. The molecule further yielded a growth in the assay on E. coli TESEC Mtb Alr [4] (setting [15]) of 0.347 ± 0.01.

For the origin of these results see the supplement of paper PMC9262897, “Low-cost anti-mycobacterial drug discovery using engineered E. coli” (Nature Communications, 2022).
